The record followed here is PubChem BioAssay (Tox21).

Experiment [1] in a line: qHTS assay to identify small molecule antagonists of the glucocorticoid receptor (GR) signaling pathway - cell viability counter screen (AID 720693). Note: nearly all actives have a fitted effect of over 55% in size.
Experiment [2] can be described thus: qHTS assay for identifying genotoxic compounds that show differential cytotoxicity against isogenic chicken DT40 cell lines with known DNA damage response pathways - wild type cell line (AID 743012). Note: nearly all actives have a fitted effect of over 60% in size. Note: potency is the fitted concentration of half-maximal effect. The method in brief:
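Cells (DT40 wild type, 300/well) are treated with DMSO-dissolved compounds after a ~0.5 h pre-incubation and kept 40 h at 37 C/5% CO2. Viability is then measured by CellTiter-Glo luminescence following 30 min at room temperature.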
In general terms: qHTS replaces the single test concentration by a dilution series.

Experiment [3] is described as follows: qHTS assay for identifying genotoxic compounds that show differential cytotoxicity against isogenic chicken DT40 cell lines with known DNA damage response pathways - Rev3 mutant cell line (AID 743014). Note: nearly all actives have a fitted effect of over 55% in size. Note: potency is the fitted concentration of half-maximal effect.
Experiment [4] in a line: qHTS assay for identifying genotoxic compounds that show differential cytotoxicity against isogenic chicken DT40 cell lines with known DNA damage response pathways - Rad54/Ku70 mutant cell line (AID 743015). Note: nearly all actives have a fitted effect of over 60% in size. Note: potency is the fitted concentration of half-maximal effect.
A short description of experiment [5]: qHTS assay to identify small molecule antagonists of the androgen receptor (AR) signaling pathway - cell viability counter screen (AID 743033; note: nearly all actives have a fitted effect of over 45% in size).
Experiment [6] can be described thus: qHTS assay to identify small molecule antagonists of the androgen receptor (AR) signaling pathway using the MDA cell line - cell viability counter screen (AID 743041; note: nearly all actives have a fitted effect of over 45% in size). The gist of the method:
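MDA-kb2 AR-luc cells (MMTV-luciferase, AR/GR responsive) treated with compounds plus R1881 agonist for 16 h at 37C. CellTiter-Fluor added at 15.5 h; fluorescence read after 30 min in the same wells.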

Experiment [7] in a line: qHTS assay to identify small molecule antagonists of the thyroid receptor (TR) signaling pathway (AID 743065). Note: nearly all actives have a fitted effect of over 55% in size. The method in brief:
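GH3.TRE-Luc rat pituitary cells (two TREs driving luciferase) were dosed with compound, then stimulated with 1 nM T3 (final) for 23.5 h at 37 C. ONE-Glo luminescence was the read-out, with CellTiter-Fluor fluorescence as the cytotoxicity counter-screen.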

The subject of experiment [8] is thyroid hormone receptor (rat, GH3 cells). The experiment is described as follows: qHTS assay to identify small molecule agonists of the thyroid receptor (TR) signaling pathway (AID 743066; calls by dose curve).
For experiment [9], the target named is Estrogen receptor (Homo sapiens) (UniProt P03372). Nature of the experiment: qHTS assay to identify small molecule antagonists of the estrogen receptor alpha (ER-alpha) signaling pathway (AID 743069; active = well fitted curve in the direction sought with a large enough effect in the signal ratio in the repeat runs, not every such curve was filed as active; the % refers to the signal ratio). The method in brief: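 HEK293 ER-alpha-UAS-bla GripTite cells, held overnight in 2% charcoal-stripped FBS, 5,000 cells/well, preincubated 4 h, then compound plus 17beta-estradiol for 18 h at 37C. Beta-lactamase read by LiveBLAzer B/G FRET substrate, 2 h at room temperature.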
Chain of Estrogen receptor (Homo sapiens) (P03372 whole entry, looked up): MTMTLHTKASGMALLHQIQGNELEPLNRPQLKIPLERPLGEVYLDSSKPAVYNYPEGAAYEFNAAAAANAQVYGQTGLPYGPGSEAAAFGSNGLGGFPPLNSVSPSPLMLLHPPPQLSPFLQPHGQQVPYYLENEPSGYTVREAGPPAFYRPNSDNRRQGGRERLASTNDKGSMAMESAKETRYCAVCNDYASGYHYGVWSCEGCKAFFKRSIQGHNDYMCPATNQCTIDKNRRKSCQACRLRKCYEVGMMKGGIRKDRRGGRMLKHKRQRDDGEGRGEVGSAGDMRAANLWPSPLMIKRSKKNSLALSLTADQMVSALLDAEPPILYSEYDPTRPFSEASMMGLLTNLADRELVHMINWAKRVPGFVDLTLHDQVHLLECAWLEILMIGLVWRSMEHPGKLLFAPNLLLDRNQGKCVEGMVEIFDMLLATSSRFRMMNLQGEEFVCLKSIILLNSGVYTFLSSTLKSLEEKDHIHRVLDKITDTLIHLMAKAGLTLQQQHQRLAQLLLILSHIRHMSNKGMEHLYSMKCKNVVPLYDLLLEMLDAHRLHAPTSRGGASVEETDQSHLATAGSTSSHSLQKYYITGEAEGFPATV

The nature of experiment [10]: qHTS assay to identify small molecule antagonists of the estrogen receptor alpha (ER-alpha) signaling pathway - cell viability counter screen (AID 743074; calls by dose curve;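 note: HEK293 cells carrying ER-alpha-UAS-bla reporter stimulated with 17beta-estradiol; nearly all actives have a fitted effect of over 45% in size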).
Experiment [11] has as its target Estrogen receptor (Homo sapiens) (UniProt P03372). The experiment is described as follows: qHTS assay to identify small molecule agonists of the estrogen receptor alpha (ER-alpha) signaling pathway (AID 743075; calls by dose curve).
The target is the same in experiment [12]. Nature of the experiment: qHTS assay to identify small molecule agonists of the estrogen receptor alpha (ER-alpha) signaling pathway using the BG1 cell line (AID 743079). Note: nearly all actives have a fitted effect of over 20% in size. As to conditions: BG1Luc4E2 cells, ERE-luciferase agonist, 22 h.
The nature of experiment [13]: qHTS assay to identify small molecule antagonists of the estrogen receptor alpha (ER-alpha) signaling pathway using the BG1 cell line (AID 743080; calls by dose curve;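 note: BG1 cells stimulated with 17beta-estradiol alongside compound; nearly all actives have a fitted effect of over 25% in size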). The gist of the method: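 Luminescence from a 4×ERE-luciferase reporter in BG1-Luc-4E2 cells served as read-out. Cells, pre-cultured 5 days in stripped-serum phenol-red-free medium, were exposed to compound with 17beta-estradiol co-stimulation for 21.5 h at 37 C.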

Experiment [14] is described as follows: qHTS assay to identify small molecule antagonists of the estrogen receptor alpha (ER-alpha) signaling pathway using the BG1 cell line - cell viability counter screen (AID 743081).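 Note: compound given together with 17beta-estradiol as the ER stimulus; nearly all actives have a fitted effect of over 45% in size.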
Another experiment concerns the target Aromatase (Homo sapiens) (UniProt P11511). Nature of the experiment: qHTS assay to identify aromatase inhibitors (AID 743083). Note: nearly all actives have a fitted effect of over 55% in size.
Experiment [15] can be described thus: qHTS assay to identify aromatase inhibitors - cell viability counter screen (AID 743084).
A short description of experiment [16]: qHTS assay to identify small molecule antagonists of the thyroid receptor (TR) signaling pathway - cell viability counter screen (AID 743064). Note: nearly all actives have a fitted effect of over 50% in size. The method in brief: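 In-well cytotoxicity read by CellTiter-Fluor (30 min, 37 C) following 23.5 h exposure of GH3 cells bearing a TRE-luciferase sensor. Compounds were added alongside 1 nM (final) T3 to drive TR transactivation.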

Where “and” joins values, the source holds several entries; their conditions need not be identical. Equal values may be shown once. Results filed as inconclusive are left out. Values without a mark were called inactive. Calls of active or inactive are those of the source. Unless noted, calls come from the whole dose curve; as a rule, active = well fitted curve in the direction sought with a large enough effect in the repeat runs; inconclusive = weak or mixed curves; inactive = no such curve, though single readings can be large; an effect the other way counts as inactive or inconclusive.
% is set by controls: 0 for no effect and ±100 for the full control effect.

Chain of Aromatase (Homo sapiens) (P11511 whole entry, looked up): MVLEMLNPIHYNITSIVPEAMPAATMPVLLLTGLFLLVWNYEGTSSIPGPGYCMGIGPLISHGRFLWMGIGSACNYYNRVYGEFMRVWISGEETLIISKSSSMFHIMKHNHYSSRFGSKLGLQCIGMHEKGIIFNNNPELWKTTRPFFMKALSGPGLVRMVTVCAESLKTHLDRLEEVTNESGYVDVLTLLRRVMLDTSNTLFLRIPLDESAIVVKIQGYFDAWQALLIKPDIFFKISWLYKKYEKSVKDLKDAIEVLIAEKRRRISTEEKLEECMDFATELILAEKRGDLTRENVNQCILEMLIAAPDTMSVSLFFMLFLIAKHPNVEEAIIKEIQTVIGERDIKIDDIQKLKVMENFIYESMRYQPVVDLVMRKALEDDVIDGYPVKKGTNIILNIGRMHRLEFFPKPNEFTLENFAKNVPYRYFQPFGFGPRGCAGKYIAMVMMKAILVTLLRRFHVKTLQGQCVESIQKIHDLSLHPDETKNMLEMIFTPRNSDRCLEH

In the case of `CCCCCCC(=O)CCCCCC/C=C/C[C@@H](O)[C@H](O)[C@@](N)(CO)C(=O)O`, the Potency result in experiment [1], in experiment [5], in [6], in experiment [7], in experiment [8] and in [9] was “inactive” in each case. The Potency result (in experiment [10]; in experiment [11]; in [13]; in experiment [14]; with Aromatase (Homo sapiens); in [15]) was “inactive” in each case. Moreover, the Potency in [2] is 23.7 nM (active) and 10.6 nM (active); in [3] it was 21.1 nM (active) and 11.9 nM (active); in experiment [4] it was 26.6 nM (active) and 13.3 nM (active). The activation in experiment [12] (at 70.3 µM (top of the series)) is -8.98% and -0.434%.

Consider `Brc1c(Br)c(Br)c(Br)c(Br)c1Br`, for which the figures for the viability change, negative = cytotoxic in experiment [1] and in experiment [6] were -0.032% [at 7.04 µM] and 1.47% [at 8.47 µM], respectively. The activity change, negative = cytotoxicity in experiment [2] is -12.6% [at 8.52 µM]; in experiment [4], 8.63% [at 8.55 µM]; in experiment [5], -0.0996% [at 7.04 µM]; in [14], 9.59% [at 8.47 µM]; in [15] it was -1.05% [at 8.47 µM]. For the same compound, the activity, negative = cytotoxicity in experiment [3] was 4.56% [at 8.53 µM]; in experiment [10], -1.91% [at 6.72 µM]. For the same compound, the activation is -0.0085% [at 8.08 µM] in experiment [8], 2.61% [at 6.71 µM] in experiment [11] and 1.05% in experiment [12] (at 8.47 µM (top of the series)). Also, the values for the activity, negative = inhibition (in experiment [9]; in the experiment with Aromatase (Homo sapiens)) were -6.9% [at 6.71 µM] and 14.6% [at 8.47 µM], respectively. Further, in experiment [13], the activity change, negative = inhibition was 17.5% [at 8.47 µM].

As for `O=C(Cl)C(Cl)Cl`, the Potency result in [1], in [2], in experiment [3], in [5], in experiment [6] and in experiment [7] was “inactive” in each case. Moreover, the Potency result in experiment [8], in experiment [9], in [10], in experiment [11], in [13] and in experiment [14] was “inactive” each time. Moreover, the Potency result (with Aromatase (Homo sapiens); in experiment [15]) was “inactive” each time. Moreover, the activation in [12] (at 70.3 µM (top of the series)) was 0.358%.

`CN(CCO)CCO`: the Potency entry in experiment [1], in experiment [2], in [3], in [4], in [5] and in experiment [6] was “inactive” in each case. Besides, the Potency entry in [7], in experiment [8], in experiment [10], in experiment [11], in experiment [13] and in [14] was “inactive” in each case. Besides, the Potency result (in the experiment with Aromatase (Homo sapiens); in experiment [15]) was “inactive” throughout. In experiment [12] (at 95 µM (top of the series)), the activation was -2.37%.

As for `O=C(O)C(Br)(Br)Br`, the Potency entry in [1], in [2], in [3], in experiment [5], in experiment [6] and in experiment [16] was “inactive” throughout. Further, the Potency result in experiment [7], in experiment [8], in experiment [9], in [10], in [11] and in [13] was “inactive” each time. Besides, the Potency result (in experiment [14]; in the experiment with Aromatase (Homo sapiens); in [15]) was “inactive” throughout. The activation in [12] (at 70.3 µM (top of the series)) is 6.64%.

Regarding `O=C1CC(=O)NC(=O)N1`, the Potency entry in experiment [1], in experiment [2], in experiment [3], in experiment [4], in [5] and in experiment [6] was “inactive” throughout. The Potency result in experiment [7], in experiment [8], in experiment [9], in experiment [10], in experiment [11] and in [13] was “inactive” in each case. Also, the Potency result (in [14]; in the experiment with Aromatase (Homo sapiens); in experiment [15]) was “inactive” each time. For the same compound, the activation in experiment [12] (at 70.3 µM (top of the series)) is -4.6%.

Take `O=C(Cl)C(Cl)(Cl)Cl`: the Potency entry in experiment [1], in [2], in [3], in [4], in experiment [5] and in experiment [6] was “inactive” throughout. In addition, the Potency result in [8], in experiment [9], in experiment [10], in experiment [11], in experiment [13] and in experiment [14] was “inactive” each time. Moreover, the Potency entry (with Aromatase (Homo sapiens); in [15]) was “inactive” in each case. The activation in experiment [12] (at 95 µM (top of the series)) was 9.01%.

As for `O=C(O)C(Cl)Br` (stereo unspecified), the Potency entry in experiment [1], in experiment [2], in experiment [3], in experiment [5], in experiment [6] and in experiment [16] was “inactive” throughout. The Potency result (in [7]; in experiment [8]; in [10]; in [14]; with Aromatase (Homo sapiens); in [15]) was “inactive” throughout.

In the case of `CC(=O)OCC1=C(C(=O)O)N2C(=O)[C@@H](N)[C@H]2SC1`, the Potency result in [1], in experiment [2], in experiment [3], in experiment [5], in experiment [6] and in [16] was “inactive” throughout. Moreover, the Potency result (in [8]; in experiment [10]; in [14]; with Aromatase (Homo sapiens); in experiment [15]) was “inactive” each time.
